# According to PubChem BioAssay AID463173 (ICCB-Longwood Screening Facility, Harvard Medical School, 2010):
# About 4,300 (8.3%) of roughly 52,000 compounds were called active. Cut-off read from the data, not from the text of the source: active = survival mostly below about 52% (no sharp cut-off); inactive = mostly above about 56%. Many of the other results were omitted from the sample, so actives are more common in it than they were.
# System: DeltatarO mutant
# Assay: S. aureus survival, RN4220 and DeltatarO strains – OD600, teichoic acid synthesis inhibitors, primary screen (AID 463173)
# Conditions: S. aureus RN4220 wild type/DeltatarO growth, OD600, 18 h, active compounds read low, screened at 18.75 µg/mL (by protocol)
row,SMILES,survival
1,N#Cc1c(-n2ncnc2-c2ccc(Br)cc2)sc2c1CCCCC2,2% (active)
2,Cc1ccc(N2CCN(S(=O)(=O)c3cc(Br)cc4c3N(C(=O)C3CC3)CC4)CC2C)cc1 (configuration not stated),70% (inactive)
3,CC(=O)c1cccc(-n2c(=O)c3c4c(sc3n(CC(=O)Nc3ccccc3F)c2=O)CN(C(C)=O)CC4)c1,123% (inactive)
4,O=C(c1cccs1)N(Cc1nc2sc3c(c2c(=O)[nH]1)CCCC3)C1CCCC1,45% (active)
5,COc1ccc(-c2ccc(=O)n(CC(=O)NCCc3ccccc3)n2)cc1,70% (inactive)
6,O=C(Nc1ccccc1)C(Cc1ccccc1)N1Cc2ccccc2C1=O (configuration not stated),77% (inactive)
7,CCOc1ccc(NC(=O)C(C)n2c(=O)cc(C)c3c(C)nn(-c4ccccc4)c32)cc1 (configuration not stated),83% (inactive)
8,COCCNC(=O)c1ccc2c(c1)N(Cc1c(F)cccc1Cl)C(=O)c1ccccc1S2,78% (inactive)
9,Cc1nn(C(=O)c2cccc([N+](=O)[O-])c2C)c(C)c1S(=O)(=O)N1CCOCC1,76% (inactive)
10,CCS(=O)(=O)Nc1cc(-c2cn3ccc(C)cc3n2)ccc1C,60% (inactive)
11,Cc1ccc(NC(=O)C2CCN(S(=O)(=O)c3ccc4c(c3)CCCC(=O)N4)CC2)cc1N(C)C,120% (inactive)
12,Cc1cccc(NC(=O)Nc2cccs2)c1C,93% (inactive)
13,Cc1ccc(-c2nc(N3CCN(c4ccccc4Cl)CC3)c3ccccc3n2)cc1,52% (inactive)
14,Cc1ccc(CS(=O)(=O)c2ncc(Cl)c(C(=O)Nc3nc4ccc(C)cc4s3)n2)cc1,6% (active)
15,COc1ccc2c(c1)-c1nc(NC(=O)c3cc(Cl)ccc3OC)sc1CC2,69% (inactive)
16,COc1ccc(N2CCN(C(=O)Nc3cn(CC(C)C)c(=O)c4ccccc34)CC2)cc1,83% (inactive)
17,CC(Sc1cn(CCNC(=O)c2ccccc2F)c2ccccc12)c1ccccc1 (configuration not stated),42% (active)
18,O=C(c1ccccc1/S(=N/S(=O)(=O)c1ccccc1)N1CCOCC1)N1CCOCC1 (configuration not stated),75% (inactive)
19,CCN1C(=O)N(CC)C2NC(=S)NNC21 (configuration not stated),91% (inactive)

row,SMILES,survival
1,COc1ccc2c(c1)CC(C(=O)Nc1cc(OC)c(OC)c(OC)c1)CO2 (configuration not stated),83% (inactive)
2,COc1ccc(-c2csc3nc(-c4ccccc4)oc(=O)c23)cc1OC,115% (inactive)
3,CC1CCN(C(=O)CSc2nnc(-c3ccccc3Cl)o2)CC1,104% (inactive)
4,COc1ccc(Nc2nc(-c3ccc(C)cc3)nc3ccccc23)c(OC)c1,75% (inactive)
5,CCC(Oc1ccccc1)C(=O)Nc1nccs1 (configuration not stated),79% (inactive)
6,CCCCOc1ccc(C(=O)Nc2ccc3oc(-c4cccnc4)nc3c2)cc1,69% (inactive)
7,CCCCOc1ccc(C(=O)OCC2CCCN3CCCCC23)cc1OC (configuration not stated),107% (inactive)
8,COc1ccc(-c2cc(C(F)F)n3ncc(C(=O)Nc4cc(OC)ccc4OC)c3n2)cc1,51% (active)
9,CCN1CCN(c2nc3c(S(=O)(=O)c4ccc(C)cc4)nnn3c3ccsc23)CC1,65% (inactive)
10,COCCCNC(=O)c1nn(C)c2c1CS(=O)(=O)c1ccccc1-2,99% (inactive)
11,Cc1cc(Nc2cccc(Cl)c2)nc2ccc(NC(=O)c3cccnc3)cc12,91% (inactive)
12,Cc1ccc(OCC(=O)Nc2nnc(S(=O)(=O)N3CCc4ccccc43)s2)cc1,13% (active)
13,Cc1cccc(N(CC(=O)NCCSc2ccc(Cl)cc2)S(=O)(=O)c2ccccc2)c1C,49% (inactive)
14,CCOC(=O)c1cc(-c2ccccc2)n(CCC(=O)Nc2ccc(OC)c(Cl)c2)c1C,92% (inactive)
15,COc1ccc(-c2noc(-c3ccc(NCC4CCCO4)c([N+](=O)[O-])c3)n2)cc1OC (configuration not stated),54% (inactive)
16,C#CCn1c(C2CC(=O)N(c3ccc(OCC)cc3)C2)nc2ccccc21 (configuration not stated),62% (inactive)
17,COc1ccccc1NC(=O)C1=C(C)Nc2nc3ccccc3n2C1c1ccccc1Cl (configuration not stated),62% (inactive)
18,Fc1ccccc1Nc1ncnc2c1nc1n2CCCCC1,68% (inactive)
19,Cc1nc(-c2ccc(F)cc2)sc1CCNC(=O)Cc1ccc(F)cc1,81% (inactive)

row,SMILES,survival
1,Cn1cc(S(=O)(=O)c2cccc(Cl)c2)c(=O)c2cc(F)c(N3CCN(c4ccc(F)cc4)CC3)cc21,70% (inactive)
2,COc1ccc(OC)c(CCNC(=O)c2ccc3[nH]c(C)c(C)c3c2)c1,107% (inactive)
3,CCOC(=O)c1nc(Nc2ccc(OC)cc2)c2ccccc2n1,153% (inactive)
4,Cc1ccc(N2CNC(=O)c3c(C)cc(C)nc32)cc1,74% (inactive)
5,COc1ccc(/C=C/C(=O)Nc2sc3c(c2C(N)=O)CCC(C)C3)cc1OC (configuration not stated),34% (active)
6,COc1cccc(C(=O)Nc2nc3nc(C)c(C)c(=O)n3[nH]2)c1,104% (inactive)
7,COCCCNC(=O)C(=O)NCC(c1ccc2c(c1)OCO2)N1CCOCC1 (configuration not stated),95% (inactive)
8,CCOCCCNC(=O)C1CCN(c2nn3cc(-c4ccc(F)cc4)nc3s2)CC1,86% (inactive)
9,O=c1c(S(=O)(=O)c2ccccc2)cn(Cc2ccccc2)c2cc(N3CCOCC3)c(F)cc12,85% (inactive)
10,O=C(c1ccccc1)N1CCC(c2nc3c(nnn3Cc3ccccc3)c(=O)[nH]2)CC1,13% (active)
11,O=C(Nc1cc(-c2nc3ccccc3o2)ccc1Cl)c1cccc2c(Cl)cccc12,56% (inactive)
12,O=[N+]([O-])c1ccc(S(=O)(=O)N2CCn3cccc3C2c2ccc(Br)cc2)cc1 (configuration not stated),75% (inactive)
13,CCCCCn1c(NCc2ccc(OC)cc2)nc2ccccc21,33% (active)
14,O=C(Nc1cccs1)Nc1cc(C(F)(F)F)ccc1Cl,11% (active)
15,COc1cccc(CN(CCO)Cc2ccccc2)c1OC,91% (inactive)
16,Cn1cc(S(=O)(=O)N2CCCCCC2)cc1C(=O)Nc1ccccc1F,88% (inactive)
17,COc1ccc2c(CNC3CCCC3)c(C(=O)O)n(Cc3ccccc3C)c2c1,95% (inactive)
18,CNc1ccc(-c2nc(-c3ccccn3)no2)cc1[N+](=O)[O-],52% (inactive)
19,CC1CCC(N2CC(=O)N(C3CCCC3)C(c3ccc(Cl)cc3)C2=O)CC1 (configuration not stated),79% (inactive)
